# Test results: PubChem BioAssay AID2685 (National Center for Advancing Translational Sciences (NCATS), 2010)
# Hit rate of the full screen: of about 320,000 compounds, about 2,100 (0.66%) were called active. Roughly 53% stayed inconclusive and do not appear here. Calls come from the whole dose curve; as a rule, active = well fitted inhibition curve with a large enough effect in the signal ratio, with a control signal flat (not every such curve was filed as active); inconclusive = small, poorly fitted or top-dose-only effect, or effect the other way, or a change in a side signal; inactive = flat fitted curve, though single readings scatter; the % refers to the signal ratio. The full list was thinned out, with actives kept by preference.
# Experiment: qHTS Assay for Lipid Storage Modulators in Drosophila S3 Cells;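 for cell number change: cells counted by Cell Tracker Red CMTPX staining in the red channel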; for lipid storage change, negative = inhibition: % is set by controls: 0 for no effect and ±100 for the full control effect
# Conditions: BODIPY lipid droplet fluorescence, 18-24 h, cells fed with added oleic acid; cell number change: measured here: cell count max response; series mostly up to 46.1 µM; lipid storage change, negative = inhibition: at the top concentration
# Method in brief: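 Drosophila S3 cells loaded with oleic acid (400 uM, as added) and compounds at several concentrations; lipid droplets imaged by 488-nm laser-scanning cytometry, 500–530 nm intensity and object ratio to cell channel. Percent activity normalized to 20 uM Triacsin C.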
# Potency is the fitted concentration of half-maximal effect.
Structure (SMILES),"lipid storage change, negative = inhibition",cell number change [%],outcome,Potency
COC(=O)[C@@H]1C[C@@]2(O)[C@@H](O)[C@@H](O)[C@@H](O)C[C@H]2N1CC(c1ccccc1)c1ccccc1,-0.438% (inactive),,,
COc1ccccc1CN1CCN(Cc2nc(Cc3ccccc3)no2)CC1,6.75% (inactive),-11.2,,
COc1cc(/C=C/C(=O)OCC(=O)N2CC3(C)CC2CC(C)(C)C3)ccc1O (stereo not given),,18.4,,651 nM (active)
CC(=O)NCc1cc(-c2ccc(Cl)cc2)no1,0.337% [at 9.22 µM] (inactive),-2.06,,
CN1CCC(NC(=O)Nc2ccc(Br)cc2)CC1,-16.8% (inactive),-12.5,,
Cc1ccccc1NC(=O)c1sc(Cl)nc1C,11.6% (inactive),,,
CC12CC(c3ccccc3O1)C(C(=O)N1CCOCC1)C(=O)N2 (stereo not given),1.33% (inactive),-1.42,,
COc1ccccc1NC(=O)NNC(=O)C(C)Oc1ccc2ccccc2c1 (stereo not given),,7.76,inactive,
CCSc1nsc(NC(=O)Nc2ccc(F)cc2F)n1,,,inactive,
O=C(/C=C/c1cccc([N+](=O)[O-])c1)NCCN1C(=O)S/C(=C\c2ccc(F)cc2)C1=O,7.68% (inactive),13.9,,
CSc1ccccc1OCc1cc(C(=O)NCCN2CCCc3ccccc32)no1,,,inactive,
CNNC(=S)NC1CC2CC1C1C=CCC21 (stereo not given),14.9% (inactive),17.5,,
COc1ccc(CCNC(=O)C2CCN(C(=O)c3ccc(OC)c(OC)c3)CC2)cc1,,,inactive,
CC(C)Sc1nc2c(c(=O)[nH]c(=O)n2C)n1Cc1ccccc1,-2.37% (inactive),,,
O=C(C1=C(O)C(=O)N(CCCn2ccnc2)C1c1ccccc1)c1ccco1 (stereo not given),-22.1% (inactive),-0.647,,
CCOC(=O)[C@@H]1[C@H]2COc3ccccc3[C@H]2N2C(=O)N(c3ccc(C(F)(F)F)cc3)C(=O)[C@]12C,,21.9,,1460 nM (active)
COc1ccc(C(=O)C(C)OC(=O)c2cccc(S(=O)(=O)Nc3cc(Cl)c(OC)cc3OC)c2)cc1 (stereo not given),19.9% (inactive),-7.94,,
CN1C(C(=O)NCc2ccco2)CC2Cn3c(nc4cc5ccccc5cc43)C21 (stereo not given),11.7% (inactive),2.89,,
Cc1sc2nc(-c3cccs3)oc(=O)c2c1C,0.745% (inactive),5.53,,
CCN(C(=O)COC(=O)/C=C/c1ccc(O)c(OC)c1)C1CCS(=O)(=O)C1 (stereo not given),,-23.9,,13000 nM (active)
Cc1ccc(-n2c3c(c(=O)[nH]c2=O)C(C(F)(F)F)(C(F)(F)F)NC(=O)N3)cc1,-27.1% (inactive),7.3,,
Cc1ccc(NS(=O)(=O)c2ccc3c(c2)oc(=O)n3C)cc1C,4.4% (inactive),5.19,,
CNC(=S)N/N=C/c1c(C(=O)OC)cnn1-c1ccc(F)cc1F,-3.49% (inactive),9.07,,
Cc1[nH]n(-c2ccccc2)c(=O)c1C(=O)c1ccc([N+](=O)[O-])cc1,16.3% (inactive),5.62,,

Structure (SMILES),"lipid storage change, negative = inhibition",cell number change [%],outcome,Potency
CNC(=O)COC(=O)c1c2c(nc3ccccc13)CCC2,0.527% (inactive),-0.369,,
O=C(CSc1nnc2c(n1)[nH]c1ccc(F)cc12)NC1CC1,,-6.52,,20600 nM (active)
N#C/C(=C\c1c(N2CCC(C(N)=O)CC2)nc2ccccn2c1=O)C(=O)NC1CCCCC1,,-18.3,,164 nM (active)
Cc1ccccc1NS(=O)(=O)c1cc2c3c(c1)C(C)C(=O)N3CCC2 (stereo not given),23.9% (inactive),,,
CC(C)c1ccc2[nH]c3nc(SCC(=O)NC4CC4)nnc3c2c1,,8.7,,651 nM (active)
Cc1oc(-c2ccccc2F)nc1CN1CCC(C(=O)NCc2cccnc2)CC1,9.91% (inactive),15.7,,
Cc1cc(=O)[nH]c(SCC(=O)Nc2nc3c(s2)CCCC3)n1,-0.416% (inactive),12.9,,
COc1ccc(-c2nnc(SCC(=O)O)n2Cc2ccccc2)cc1,-23% (inactive),16.6,,
O=C(COc1ccccc1)NNC(=S)NC(=O)c1ccc(Cl)cc1Cl,3.86% (inactive),-11.7,,
Cc1c(C(=O)Nc2ccc(OC(F)(F)F)cc2)sc2nc3n(c(=O)c12)CCC3,-11.7% (inactive),2.69,,
O=C(CCCCCNC(=O)c1ccccc1)N/N=C/c1ccco1,,,inactive,
Cc1noc(C)c1S(=O)(=O)N1CCC(C(N)=O)CC1,12.8% (inactive),-15.5,,
COc1ccc(-c2ccc(CCC(=O)O)n2-c2ccccc2O)cc1,,6.08,inactive,
N#C/C(C(=O)Oc1ccccc1)=C1\C=Cc2ccccc2N1,-11.1% (inactive),-1.92,,
CN(C)CCOC(=O)c1ccc2c(c1)S(=O)(=O)c1ccccc1C2=O,17.4% (inactive),0.995,,
CCOc1ccccc1N1C(=O)c2ccc(C(=O)Nc3cccnc3)cc2C1=O,,,inactive,
CC(C)(/C=N/O)N(O)C=C1C=CC(=O)C=C1,0.34% (inactive),1.11,,
CCOCCCNC(=S)N(Cc1ccccc1)Cc1nc2ccccc2c(=O)[nH]1,,5.59,,920 nM (active)
CCOc1ccc(NC(N)=O)cc1,11.6% (inactive),1.62,,
O=C(NC1CCCC1)C1CCC(=O)N1C1CCCCC1 (stereo not given),-0.542% (inactive),1.84,,
CCOC(=O)CSc1nnc(-c2ccc3ncccc3c2)n1C,19.8% (inactive),-5.02,,
COCCCNC(NC(=O)c1ccc(Cl)cc1)C(Cl)(Cl)Cl (stereo not given),-10.7% (inactive),18.7,,
O=C(CSc1nc2ccccc2s1)Nc1ccc(Cl)c(C(=O)O)c1,2.06% (inactive),18.4,,
